The record followed here is PubChem BioAssay (NCI).

About 83,000 compounds went through this panel and 20% of them were active in at least one assay; those are over-represented in the sample as a whole.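 Results are percent growth after 48 hours of single-concentration exposure. 100 means growth as in untreated cells, lower positive values show inhibition; negative values down to -100 show cell death.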 Values without a mark were called inactive. Activity calls are given as the source filed them. Rule for the calls: active = growth percent below 10; inactive = the rest.

What all share (assay): NCI-60 one-dose screen, 48 h (100 = growth as untreated, 0 = no growth, -100 = all killed)
In one test the test system is NCI-H23 lung. Particulars: 10 µM unless noted.
The test system of another test is NCI-H322M lung. Particulars: 10 µM unless noted.
In a further test the test system is HOP-62 NSCLC. The following applies: 10 µM unless noted.
The next test deals with NCI-H460 lung. Particulars: 10 µM unless noted.
The subject of another test is NCI-H522 lung. The following applies: 10 µM.
Another test concerns A549/ATCC NSCLC. Particulars: 10 µM unless noted.
A further test deals with 786-0 renal. The following applies: 10 µM unless noted.
In another test the test system is HOP-92 NSCLC. The following applies: 10 µM unless noted.
In a further test the test system is COLO 205 colon. The following applies: 10 µM unless noted.

Regarding `CCOC(=O)c1[nH]c2cc(Cl)ccc2c1[C@@H](C(=O)NC(C)(C)C)N(CC)C(=O)CCCCC#Cc1cccc2c1CN(C1CCC(=O)NC1=O)C2=O` (stereo not given in full), the growth in the test on NCI-H23 lung is 59.4%; in the test on NCI-H322M lung, 13.5%; in the test on HOP-62 NSCLC, 20.7%; with NCI-H460 lung it was 13.9%; with NCI-H522 lung, 44.2%; in the test with A549/ATCC NSCLC it was 20.7%. Also, the growth in the test on 786-0 renal was 13.5%.
On to `c1ccc(-c2n(Cc3ccc4ccccc4n3)c3ccccc3[n+]2Cc2ccc3ccccc3n2)cc1`, for which the growth in the test with NCI-H23 lung was -5.45% (active); in the test with NCI-H322M lung, 14.3%; in the test on HOP-62 NSCLC, -1.08% (active); with NCI-H460 lung, 1.2% (active); in the test on HOP-92 NSCLC it was -18.8% (active); in the test with A549/ATCC NSCLC, 13.7%. Besides, the growth with 786-0 renal was 11.9%; with COLO 205 colon, -69.2% (active).
Turning to `CCN(CC)c1ccc2c(c1)OS(=O)(=O)N=C2`, the growth with NCI-H23 lung was 95.6%; in the test on NCI-H322M lung, 107%; in the test on HOP-62 NSCLC it was 99.9%; with NCI-H460 lung, 109%; in the test with NCI-H522 lung, 97.6%; in the test with A549/ATCC NSCLC, 106%. Moreover, in the test with 786-0 renal, the growth was 93%.
Turning to `COCCOC1=C(Cl)C(=O)c2ccccc2C1=O`, the growth in the test with NCI-H23 lung is 29%; in the test with NCI-H322M lung, 95.6%; in the test with HOP-62 NSCLC, 45.5%; with NCI-H460 lung, 14.3%; in the test on HOP-92 NSCLC, -17.3% (active); with A549/ATCC NSCLC, 21.6%. Besides, the growth was 81.8% in the test on 786-0 renal and 35.4% with COLO 205 colon.
Take `Cc1oc2c(c1C(=O)N1CC[C@@H](N)C1)C(=O)c1c(c(O)c3ccccc3c1O)C2=O`: the growth in the test on NCI-H23 lung is 45.3%; in the test with NCI-H322M lung, 33.5%; in the test with HOP-62 NSCLC, 31.9%; in the test on NCI-H460 lung, 2.29% (active); in the test on NCI-H522 lung it was 21%; with A549/ATCC NSCLC, 12.4%. Besides, the growth with 786-0 renal is 41%; in the test on COLO 205 colon it was 13.1%.
`CCCCCCCC/C=C\CCCCCCCCOc1cccc(CC(=O)NCC[N+]2(C)CCCC2)c1`: the growth is 75.9% in the test on NCI-H23 lung; 99.5% in the test on NCI-H322M lung; 69.5% in the test with HOP-62 NSCLC; 54.3% in the test on NCI-H460 lung; 68.6% with NCI-H522 lung; 95% in the test with A549/ATCC NSCLC. Moreover, the growth in the test on 786-0 renal was 93.9%.
Consider `COc1ccccc1-n1c(SCc2cc(OC)c(OC)c(OC)c2)nc2ccc(Cl)cc2c1=O`, for which the growth is 36.1% in the test with NCI-H23 lung; 55.1% with NCI-H322M lung; 51.8% in the test with HOP-62 NSCLC; 10.8% in the test on NCI-H460 lung; 42.9% in the test on HOP-92 NSCLC; 31.1% with A549/ATCC NSCLC. Besides, the growth with 786-0 renal was 51.1%; in the test with COLO 205 colon it was 28%.
Take `O=C1/C(=C/c2ccc(Oc3ccccc3)cc2)N=C(c2ccccc2)N1CCc1cccs1`: the growth in the test on NCI-H23 lung was 87.1%; in the test with NCI-H322M lung, 93.6%; in the test with HOP-62 NSCLC, 104%; in the test on NCI-H460 lung, 70.1%; in the test on NCI-H522 lung it was 46.8%; in the test with A549/ATCC NSCLC, 91.3%. The growth with 786-0 renal is 84.5%; with COLO 205 colon, 107%.
`COc1ccc(/C=C2\SC(=O)N(CN3CCN(c4cc5c(cc4F)c(=O)c(C(=O)O)cn5C4CC4)CC3)C2=O)cc1`: the growth in the test with NCI-H23 lung was 96.9%; in the test on NCI-H322M lung, 112%; in the test on HOP-62 NSCLC, 109%; with NCI-H460 lung, 104%; in the test on NCI-H522 lung it was 94.2%; in the test on A549/ATCC NSCLC, 99.4%. Besides, in the test on 786-0 renal, the growth is 93.1%.
Take `O=C(N/N=C(\CS(=O)(=O)c1ccccc1)c1cc2ccccc2oc1=O)c1ccccc1`: the growth is 97.9% with NCI-H23 lung; 107% with NCI-H322M lung; 117% with HOP-62 NSCLC; 101% in the test on NCI-H460 lung; 100% in the test with NCI-H522 lung; 93.1% in the test on A549/ATCC NSCLC. Moreover, the growth in the test with 786-0 renal was 106%.
Regarding `COc1cccc(C2CC(=O)Nc3cc4c(cc32)OCO4)c1OC` (stereo not given), the growth with NCI-H23 lung was 92.3%; with NCI-H322M lung, 88.3%; in the test on HOP-62 NSCLC, 98.2%; in the test on NCI-H460 lung it was 102%; with NCI-H522 lung, 87.4%; in the test with A549/ATCC NSCLC it was 89.8%. The growth was 114% with 786-0 renal and 107% in the test with COLO 205 colon.
Take `COc1ccc(Cn2c(Br)c3c(c2-c2cc(OC)c(OC)c(OC)c2)CCc2sc(N)nc2-3)cc1`: the growth with NCI-H23 lung is 38.1%; with NCI-H322M lung, 46%; in the test on HOP-62 NSCLC, 41.4%; with NCI-H460 lung it was 7.43% (active); in the test with NCI-H522 lung it was -11.4% (active); with A549/ATCC NSCLC it was 19%. Besides, the growth was 40.2% with 786-0 renal and -10.6% (active) in the test on COLO 205 colon.
With `O=C(NCc1cccnc1)c1ccc([N+](=O)[O-])o1`, the growth was -89.1% (active) with NCI-H23 lung; -6.13% (active) in the test with NCI-H322M lung; -4.75% (active) in the test with HOP-62 NSCLC; -64.3% (active) in the test on NCI-H460 lung; -66.5% (active) in the test on NCI-H522 lung; -10.5% (active) in the test on A549/ATCC NSCLC. For the same compound, the growth in the test on 786-0 renal is 4.89% (active); in the test on COLO 205 colon, -77% (active).
Turning to `Clc1cccc(Cl)c1Nc1ccc2nnc(-c3ccncc3)n2n1`, the growth in the test with NCI-H23 lung was 95.8%; in the test with NCI-H322M lung it was 88.5%; in the test with HOP-62 NSCLC, 103%; in the test with NCI-H460 lung, 106%; in the test on NCI-H522 lung, -74.4% (active); in the test on A549/ATCC NSCLC, 104%. The growth is 104% in the test on 786-0 renal and 110% with COLO 205 colon.
Take `Cc1nc(-c2ccccc2)cc2c(O)c(C(=O)N/N=C/Cc3ccccc3)[nH]c(=O)c12`: the growth was 100% in the test with NCI-H23 lung; 107% with NCI-H322M lung; 104% in the test with HOP-62 NSCLC; 102% in the test on NCI-H460 lung; 91.1% in the test with NCI-H522 lung; 105% in the test on A549/ATCC NSCLC. Further, the growth was 103% in the test with 786-0 renal and 111% in the test on COLO 205 colon.
